Structures can show the parent of a compound that is named as a salt. ± gives the standard deviation of the averaged measurements.
Tests used:
[1] = test system: Saccharomyces cerevisiae BY4741 SeMeCo community; assay: mean cell size (pixel area) (pixels); higher = larger cells; conditions: 10 µM; 24 h; SM minimal medium
Method in brief: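 Drug was acoustically predosed into 384-well plates to a final 10 µM in SM medium, and each well received 70 µl of Saccharomyces cerevisiae BY4741 diluted to OD600 = 0.3 from an overnight preculture at OD600 = 1.0. This four-plasmid fluorescent community carries one fluorescent marker per plasmid, and each plasmid complements one auxotrophy. After 24 h, the cells were fixed with paraformaldehyde and imaged by automated confocal microscopy, and Harmony analysis yielded mean cell pixel area per well. Each value is averaged over 3 replicates. Same SeMeCo high-content imaging drug screen: Selleck FDA-approved drugs at 10 µM, 24 h in SM medium, 384-well plates, 3 replicates.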

[2] = test system: Saccharomyces cerevisiae BY4741 SeMeCo community; assay: z-score of prototroph abundance vs DMSO median; higher = larger share of this subpopulation than in DMSO controls; conditions: 10 µM; 24 h; SM minimal medium; subpopulation (auxotrophy): Prototroph
Method in brief: (§1)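 Automated confocal microscopy of paraformaldehyde-fixed cells was used to follow a Saccharomyces cerevisiae BY4741 community carrying four plasmids, each restoring one auxotrophy and encoding a distinct fluorescent protein. The community was pre-grown overnight to OD600 1.0, diluted to 0.3, and added at 70 µl to 384-well plates acoustically predosed with library drugs (10 µM final) for 24 h of growth in minimal SM medium. Single-auxotroph fluorescent strains set thresholds and autofluorescence correction, and each subpopulation's abundance was scored as a z-score against the vehicle-well median.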

[3] = test system: Saccharomyces cerevisiae BY4741 SeMeCo community; assay: z-score of subpopulation abundance vs DMSO median, subpopulation auxotrophic for L; higher = larger share of this subpopulation than in DMSO controls; conditions: 10 µM; 24 h; SM minimal medium; subpopulation (auxotrophy): L
Method in brief: as §1

[4] = test system: Saccharomyces cerevisiae BY4741 SeMeCo community; assay: z-score of subpopulation abundance vs DMSO median, subpopulation auxotrophic for U; higher = larger share of this subpopulation than in DMSO controls; conditions: 10 µM; 24 h; SM minimal medium; subpopulation (auxotrophy): U
Method in brief: as §1

[5] = test system: Saccharomyces cerevisiae BY4741 SeMeCo community; assay: z-score of subpopulation abundance vs DMSO median, subpopulation auxotrophic for H; higher = larger share of this subpopulation than in DMSO controls; conditions: 10 µM; 24 h; SM minimal medium; subpopulation (auxotrophy): H
Method in brief: as §1

[6] = test system: Saccharomyces cerevisiae BY4741 SeMeCo community; assay: z-score of subpopulation abundance vs DMSO median, subpopulation auxotrophic for LU; higher = larger share of this subpopulation than in DMSO controls; conditions: 10 µM; 24 h; SM minimal medium; subpopulation (auxotrophy): LU
Method in brief: as §1

[7] = test system: Saccharomyces cerevisiae BY4741 SeMeCo community; assay: z-score of subpopulation abundance vs DMSO median, subpopulation auxotrophic for LM; higher = larger share of this subpopulation than in DMSO controls; conditions: 10 µM; 24 h; SM minimal medium; subpopulation (auxotrophy): LM
Method in brief: as §1

[8] = test system: Saccharomyces cerevisiae BY4741 SeMeCo community; assay: z-score of subpopulation abundance vs DMSO median, subpopulation auxotrophic for HM; higher = larger share of this subpopulation than in DMSO controls; conditions: 10 µM; 24 h; SM minimal medium; subpopulation (auxotrophy): HM
Method in brief: as §1

[9] = test system: Saccharomyces cerevisiae BY4741 SeMeCo community; assay: z-score of subpopulation abundance vs DMSO median, subpopulation auxotrophic for UM; higher = larger share of this subpopulation than in DMSO controls; conditions: 10 µM; 24 h; SM minimal medium; subpopulation (auxotrophy): UM
Method in brief: as §1

[10] = test system: Saccharomyces cerevisiae BY4741 SeMeCo community; assay: z-score of subpopulation abundance vs DMSO median, subpopulation auxotrophic for HL; higher = larger share of this subpopulation than in DMSO controls; conditions: 10 µM; 24 h; SM minimal medium; subpopulation (auxotrophy): HL
Method in brief: as §1

[11] = test system: Saccharomyces cerevisiae BY4741 SeMeCo community; assay: z-score of subpopulation abundance vs DMSO median, subpopulation auxotrophic for HLU; higher = larger share of this subpopulation than in DMSO controls; conditions: 10 µM; 24 h; SM minimal medium; subpopulation (auxotrophy): HLU
Method in brief: as §1

[12] = test system: Saccharomyces cerevisiae BY4741 SeMeCo community; assay: z-score of subpopulation abundance vs DMSO median, subpopulation auxotrophic for HLM; higher = larger share of this subpopulation than in DMSO controls; conditions: 10 µM; 24 h; SM minimal medium; subpopulation (auxotrophy): HLM
Method in brief: as §1

[13] = test system: Saccharomyces cerevisiae BY4741 SeMeCo community; assay: z-score of subpopulation abundance vs DMSO median, subpopulation auxotrophic for HUM; higher = larger share of this subpopulation than in DMSO controls; conditions: 10 µM; 24 h; SM minimal medium; subpopulation (auxotrophy): HUM
Method in brief: as §1

[14] = test system: Saccharomyces cerevisiae BY4741 SeMeCo community; assay: z-score of subpopulation abundance vs DMSO median, subpopulation auxotrophic for LUM; higher = larger share of this subpopulation than in DMSO controls; conditions: 10 µM; 24 h; SM minimal medium; subpopulation (auxotrophy): LUM
Method in brief: as §1

[15] = test system: Saccharomyces cerevisiae BY4741 SeMeCo community; assay: z-score of subpopulation abundance vs DMSO median, subpopulation auxotrophic for HLUM; higher = larger share of this subpopulation than in DMSO controls; conditions: 10 µM; 24 h; SM minimal medium; subpopulation (auxotrophy): HLUM
Method in brief: as §1

[16] = test system: Saccharomyces cerevisiae BY4741 SeMeCo community; assay: z-score of subpopulation abundance vs DMSO median, subpopulation auxotrophic for HU; higher = larger share of this subpopulation than in DMSO controls; conditions: 10 µM; 24 h; SM minimal medium; subpopulation (auxotrophy): HU
Method in brief: as §1

Structure (SMILES) | mean cell size [1] | z-score of prototroph abundance [2] | z-score of subpopulation abundance [3] | z-score of subpopulation abundance [4] | z-score of subpopulation abundance [5] | z-score of subpopulation abundance [6] | z-score of subpopulation abundance [7] | z-score of subpopulation abundance [8] | z-score of subpopulation abundance [9] | z-score of subpopulation abundance [10] | z-score of subpopulation abundance [11] | z-score of subpopulation abundance [12] | z-score of subpopulation abundance [13] | z-score of subpopulation abundance [14] | z-score of subpopulation abundance [15] | z-score of subpopulation abundance [16]
CCCCc1oc2ccc(NS(C)(=O)=O)cc2c1C(=O)c1ccc(OCCCN(CCCC)CCCC)cc1 [Dronedarone HCl] | 12.24 ± 0.057 | -0.15 | 0.34 | -0.45 | 1.17 | 0.61 | 0.28 | 1.04 | -0.63 | 1.2 | 2.17 | 1.9 | -0.2 | 0.59 | 0 | –
Nc1nnc(-c2cccc(Cl)c2Cl)c(N)n1 [Lamotrigine] | – | – | 2.5 | – | 0.08 | 0.85 | 1.83 | 1.25 | 0.01 | 1.44 | 0.23 | 0.44 | 0.8 | – | 1.58 | -0.39
CCCCCCCCOc1ccccc1C(=O)Nc1ccc(C(=O)OCC[N+](C)(CC)CC)cc1 [Otilonium Bromide] | 12.27 ± 0.099 | -2.44 | -3.08 | – | 4.58 | 0.74 | -2.38 | 5.47 | -0.66 | 1.68 | 3.81 | 9.05 | 2.02 | – | 12.2 | 3.65
CN1CC(=O)N2[C@H](c3ccc4c(c3)OCO4)c3[nH]c4ccccc4c3C[C@@H]2C1=O [Tadalafil] | 12.3 ± 0.19 | -0.42 | 1.85 | -1.35 | – | 0.3 | 3.43 | – | -0.26 | 1.24 | 0.4 | 1.64 | 0.54 | 1.95 | – | -0.74
CC(=O)O[C@H]1C[C@@H]2CC[C@@H]3[C@H](CC[C@@]4(C)[C@H]3C[C@H]([N+]3(C)CCCCC3)[C@@H]4OC(C)=O)[C@@]2(C)C[C@@H]1N1CCCCC1 [Vecuronium Bromide] | 12.4 ± 0.31 | 0.67 | 0.57 | -0.48 | -0.09 | 0 | – | -0.57 | -0.59 | – | -0.64 | -0.5 | 0.09 | -0.05 | – | -0.65
CCc1c2c(nc3ccc(OC(=O)N4CCC(N5CCCCC5)CC4)cc13)-c1cc3c(c(=O)n1C2)COC(=O)[C@]3(O)CC [Irinotecan HCl Trihydrate] | 12.5 ± 0.15 | -0.17 | -0.66 | -0.91 | 0.65 | -0.66 | 0.19 | 0.47 | -0.07 | 0.06 | -0.35 | 0.91 | 0.52 | 0.14 | 0.04 | –
CCOc1cc(N)c(Cl)cc1C(=O)NCC1CN(Cc2ccc(F)cc2)CCO1 (stereo not given) [Mosapride Citrate] | – | -0.84 | 0.92 | – | – | 0.9 | -0.05 | 0.32 | 0.37 | 0.35 | 0.02 | 0.62 | 0.97 | 0.54 | 1.04 | 0.11
OC(CCCN1CCCCC1)(c1ccccc1)c1ccccc1 [Diphenidol HCl] | 12.4 ± 0.41 | -0.42 | -0.41 | 0.63 | -0.38 | 0.23 | -0.56 | 0.03 | – | -0.42 | -0.05 | -0.07 | 0.78 | -0.35 | -0.39 | 0.48
OCCOc1ccc(/C(=C(/CCCl)c2ccccc2)c2ccccc2)cc1 [Ospemifene] | 12.7 ± 0.24 | 0.59 | -0.6 | -0.86 | 0.74 | -1.59 | -0.34 | – | -0.91 | 0.7 | 0.94 | -0.21 | -0.62 | -0.52 | – | -0.18
CO/N=C(\C(=O)N[C@@H]1C(=O)N2C(C(=O)O)=C(CSC(=O)c3ccco3)CS[C@H]12)c1csc(N)n1 [Ceftiofur] | 12.28 ± 0.045 | -0.44 | -0.31 | 0.57 | 0.28 | – | -0.51 | -0.13 | 0.79 | 0.39 | -0.05 | 0.23 | 0.28 | -0.02 | 0.07 | 0.47
COc1cccc2c1C(=O)c1c(O)c3c(c(O)c1C2=O)C[C@@](O)(C(=O)CO)C[C@@H]3O[C@H]1C[C@H](N)[C@H](O[C@@H]2CCCCO2)[C@H](C)O1 [Pirarubicin] | 12.3 ± 0.17 | 2.14 | 0.11 | 5.25 | -1.05 | – | -3.84 | -5.17 | – | 0.37 | 2.71 | -1.27 | -1.83 | -0.26 | 1.36 | –
Cc1nc2n(c(=O)c1CCN1CCC(c3noc4cc(F)ccc34)CC1)CCCC2O (stereo not given) [Paliperidone] | 12 ± 0.24 | 0.1 | -0.99 | – | -0.95 | -0.02 | -0.14 | – | 0.49 | -1.06 | -0.96 | – | 0.09 | -1.04 | -0.53 | 0.19
C[C@H]1c2cccc(O)c2C(O)=C2C(=O)[C@]3(O)C(O)=C(C(N)=O)C(=O)[C@@H](N(C)C)[C@@H]3[C@@H](O)[C@@H]21 [Doxycycline monohydrate] | – | 0.75 | 0.54 | -0.54 | 0.17 | -0.41 | – | -1.15 | – | -0.19 | -0.54 | 0.18 | -0.92 | 0.2 | 0.42 | –
CC1=C(C(=O)O)N2C(=O)[C@@H](NC(=O)[C@H](N)C3=CCC=CC3)[C@H]2SC1 [Cefradine] | – | 0.86 | 0.14 | 0.07 | -0.04 | -1.14 | -0.58 | -0.73 | – | 0.06 | -0.16 | 0.04 | – | -0.81 | 0.1 | -0.92
C=C[C@]1(C)C[C@@H](OC(=O)CS[C@@H]2C[C@H]3CC[C@@H](C2)N3C)[C@]2(C)[C@H](C)CC[C@]3(CCC(=O)[C@H]32)[C@@H](C)[C@@H]1O [Retapamulin] | 12.42 ± 0.093 | -0.09 | -0.16 | 0.79 | -0.84 | 1.21 | 0.32 | -0.99 | 0.21 | -0.57 | 0.45 | -0.52 | – | 0.62 | 0.65 | 0.72

Source: the supplement of paper PMC8975748
